Data: the antibiotic and cytotoxicity screens of Wong et al. (2023)
Screen size: about 39,000 compounds; about 1,500 (3.8%) were called active. The entries come from a sample that favours actives as a whole.

Each compound was assayed on HSkMC (human skeletal muscle cells) (assay: cytotoxicity call (relative viability < 0.9)). Conditions: 10 µM.

SMILES | cytotoxicity call
C[C@H](CO)N1C[C@H](C)[C@@H](CN(C)S(=O)(=O)c2ccc3ccccc3c2)OCc2cn(nn2)CCCC1=O | inactive
COc1ccc(S(=O)(=O)N(C)C[C@@H]2Oc3ccc(NS(=O)(=O)c4cn(C)cn4)cc3C(=O)N([C@H](C)CO)C[C@H]2C)cc1 | inactive
C[C@H](CO)N1C[C@H](C)[C@H](CN(C)C(=O)Nc2ccccc2)Oc2c(NC(=O)C3CCOCC3)cccc2C1=O | inactive
C[C@@H]1CCCCO[C@H](CN(C)S(=O)(=O)c2cn(C)cn2)[C@@H](C)CN([C@H](C)CO)C(=O)c2cc(NS(=O)(=O)c3ccc(F)cc3)ccc2O1 | inactive
Cc1ccc(S(=O)(=O)N[C@@H](Cc2ccccc2)C(=O)NCCn2cc(CCC(=O)NO)nn2)cc1 | inactive
c1cnc(-c2cc[nH]n2)cn1 | inactive
Cc1cc(OCCCS(C)(=O)=O)cc(C)c1-c1cccc(COc2ccc3c(c2)OC[C@H]3CC(=O)O)c1 | active
C[C@@H]1CN([C@@H](C)CO)C(=O)c2cc(NC(=O)Nc3cccc4ccccc34)ccc2O[C@@H](C)CCCCO[C@H]1CN(C)Cc1ccc2c(c1)OCO2 | active
CCOC(=O)Cn1cnc2ccccc2c1=O | inactive
Cc1noc(C)c1S(=O)(=O)Nc1ccc2c(c1)CC(=O)N([C@@H](C)CO)C[C@@H](C)[C@H](CN(C)S(=O)(=O)c1ccccc1)O2 | inactive
C[C@@H]1CN([C@@H](C)CO)C(=O)c2cc(NS(=O)(=O)c3ccc(Cl)cc3)ccc2O[C@@H]1CN(C)Cc1ccc(Oc2ccccc2)cc1 | active
O=C(Nc1ccc(Cl)cc1)Nc1ccc(Cl)c(Cl)c1 | active
Cc1ccc(S(=O)(=O)Nc2ccc3c(c2)CC(=O)N([C@H](C)CO)C[C@H](C)[C@H](CN(C)CC2CC2)O3)cc1 | inactive
C[C@H](CO)N1C[C@H](C)[C@@H](CN(C)C(=O)Cc2ccccn2)Oc2cc(C#Cc3ccccc3)ccc2S1(=O)=O | inactive
Cc1ccccc1S(=O)(=O)N1C[C@H](O)COC[C@H]2O[C@@H](CC(=O)NCc3ccccc3Cl)CC[C@@H]21 | inactive
C[C@@H]1CN([C@H](C)CO)C(=O)c2cc(NC(=O)Nc3ccccc3)ccc2O[C@@H](C)CCCCO[C@H]1CN(C)C(=O)C1CCCCC1 | inactive
C[C@@H]1CN([C@@H](C)CO)C(=O)c2cc(NC(=O)CCC(F)(F)F)ccc2O[C@H]1CN(C)C(=O)Nc1cccc2ccccc12 | inactive
O=C(C[C@H]1C[C@H]2c3cc(NC(=O)c4ccc5c(c4)OCO5)ccc3O[C@H]2[C@H](CO)O1)NCc1ccc(Oc2ccccc2)cc1 | active
C[C@@H]1CN([C@@H](C)CO)C(=O)c2cc(NS(=O)(=O)c3cn(C)cn3)ccc2O[C@@H](C)CCCCO[C@@H]1CN(C)S(=O)(=O)c1ccccc1 | inactive
CC1C=CC=CC=CC=CC=CC=CC=CC(OC2OC(C)C(O)C(N)C2O)CC(O)C(C(=O)O)C(O)CC(=O)CC(O)CC(O)CC(O)CC(=O)CCCC(=O)CC(=O)OC1C(C)CC(C)C(O)CC(=O)c1ccc(N)cc1 (configuration not stated) | active
CN(C)c1ccc(C(=C2C=CC(=[N+](C)C)C=C2)c2ccc(N(C)C)cc2)cc1.[Cl-] | active

SMILES | cytotoxicity call
COc1ccc(S(=O)(=O)Nc2ccc3c(c2)C(=O)N([C@@H](C)CO)C[C@@H](C)[C@@H](CN(C)C(=O)Nc2ccccc2)OCCCC[C@@H](C)O3)cc1 | inactive
C[C@@H]1CN([C@H](C)CO)C(=O)CCCn2nncc2CO[C@@H]1CN(C)S(=O)(=O)c1ccc(-n2cccn2)cc1 | inactive
COc1ccc(S(=O)(=O)Nc2ccc3c(c2)C(=O)N([C@@H](C)CO)C[C@@H](C)[C@@H](CN(C)Cc2ccc(-c4ccccc4)cc2)O3)cc1 | active
CCOC(=O)CCCCCCCCCCCC[C@@H]1C=CCC1 | inactive
Cc1noc(C)c1NC(=O)N(C)C[C@@H]1Oc2ccc(NC(=O)c3ccncc3)cc2CC(=O)N([C@H](C)CO)C[C@H]1C | inactive
COc1ccc(S(=O)(=O)Nc2ccc3c(c2)C(=O)N([C@H](C)CO)C[C@H](C)[C@H](CN(C)Cc2ccc(Cl)c(Cl)c2)O3)cc1 | inactive
C[C@@H]1CN([C@@H](C)CO)C(=O)Cc2cc(NS(=O)(=O)c3ccc(F)cc3)ccc2O[C@@H]1CN(C)Cc1ccc(Cl)c(Cl)c1 | active
C[C@H](O)C#Cc1ccc2c(c1)O[C@@H](CN(C)C(=O)Cc1ccccn1)[C@H](C)CN([C@@H](C)CO)S2(=O)=O | inactive
C[C@@H]1CN([C@H](C)CO)S(=O)(=O)c2ccc(Br)cc2O[C@@H]1CN(C)S(=O)(=O)c1ccc(F)cc1 | inactive
C[C@H]1CN([C@@H](C)CO)C(=O)Cc2cc(NC(=O)c3ccncc3)ccc2O[C@H]1CN(C)Cc1ccc(-c2ccccc2)cc1 | inactive
COc1ccccc1S(=O)(=O)N(C)C[C@@H]1OCc2cnnn2CCCC(=O)N([C@@H](C)CO)C[C@H]1C | inactive
C[C@H]1CN([C@@H](C)CO)S(=O)(=O)c2ccc(Br)cc2O[C@@H]1CN(C)Cc1cccc(F)c1 | inactive
C[C@H](CO)N1C[C@H](C)[C@@H](CN(C)Cc2ccc(C(F)(F)F)cc2)OCc2ccccc2-c2c(n(C)c3ccccc23)C1=O | inactive
C[C@@H]1CCCCO[C@@H](CN(C)Cc2ccc(C(F)(F)F)cc2)[C@H](C)CN([C@@H](C)CO)C(=O)c2cc(NC(=O)CCC(F)(F)F)ccc2O1 | inactive
C[C@H](N)C(=O)N1CCc2ccccc2C1 | inactive
C[C@H]1CN([C@@H](C)CO)C(=O)c2cc(NC(=O)Nc3ccccc3)ccc2O[C@H]1CN(C)C(=O)Nc1cccc2ccccc12 | inactive
C[C@@H]1CCCCO[C@H](CN(C)Cc2ccc(C(F)(F)F)cc2)[C@@H](C)CN([C@H](C)CO)C(=O)c2cc(NS(=O)(=O)c3ccc(Cl)cc3)ccc2O1 | inactive
COCCOC(=O)N1C(=O)[C@@]2(c3cc(C#CC4=CCCCC4)ccc31)[C@H](c1ccccc1OCCO)N1[C@H](c3ccccc3)[C@H](c3ccccc3)OC(=O)[C@H]1[C@@H]2C(=O)N1CCc2cc(OC)c(OC)cc2C1 | inactive
COc1ccc2c3c(n(c2c1)C)[C@@H](CO)N(C[C@]13CCN(CC1)C(=O)c1ccccc1F)C(=O)Nc1ccccc1F | active
C[C@@H]1CN([C@@H](C)CO)C(=O)Cc2cc(NC(=O)Nc3ccc(C(F)(F)F)cc3)ccc2O[C@@H]1CN(C)S(C)(=O)=O | inactive
C[C@@H]1CCCCO[C@@H](CN(C)C(=O)Nc2cccc3ccccc23)[C@@H](C)CN([C@H](C)CO)C(=O)c2cc(NC(=O)C3CCCCC3)ccc2O1 | active

SMILES | cytotoxicity call
CC(C)(C)S(=O)N1Cc2cc(C(=O)NCc3ccc4c(c3)OCO4)nc(-c3cccc(C#CCC4CCCC4)c3)c2[C@H]1CCO (some centres not stated) | inactive
CCN(CC)C(=S)SSC(=S)N(CC)CC | active
C[C@@H]1CN([C@@H](C)CO)S(=O)(=O)c2ccc(C#C[C@@H](C)O)cc2O[C@@H]1CN(C)C(=O)c1ccncc1 | inactive
C[C@H](CO)N1C[C@H](C)[C@H](CN(C)CC2CCCCC2)Oc2c(NC(=O)c3nc4ccccc4s3)cccc2C1=O | inactive
COc1ccc(S(=O)(=O)Nc2ccc3c(c2)C(=O)N([C@H](C)CO)C[C@@H](C)[C@H](CN(C)C(=O)Nc2ccc4c(c2)OCO4)OCCCC[C@@H](C)O3)cc1 | inactive
O=C(C[C@H]1C[C@@H]2c3cc(NC(=O)Nc4ccc(C(F)(F)F)cc4)ccc3O[C@@H]2[C@@H](CO)O1)NCc1ccc(Cl)cc1 | inactive
O=C(CCCCCCC(=O)Nc1ccc([C@H]2O[C@@H](CSc3ccncc3)C[C@H](c3ccccc3)O2)cc1)NO | inactive
COc1ccc(NC(=O)N(C)C[C@H]2Oc3c(NC(=O)Nc4ccc(C(F)(F)F)cc4)cccc3C(=O)N([C@H](C)CO)C[C@@H]2C)cc1 | inactive
CCCNC(=O)N[C@H]1CC[C@@H](CC(=O)N2CCN(C)CC2)O[C@@H]1CO | inactive
C[C@H]1CN([C@@H](C)CO)C(=O)c2cccc(NC(=O)Nc3ccc(F)cc3)c2O[C@H]1CN(C)C(=O)Nc1cccc2ccccc12 | inactive
COc1ccc(NC(=O)Nc2ccc3c(c2)C(=O)N([C@@H](C)CO)C[C@H](C)[C@@H](CN(C)C(=O)Cc2ccccc2)OCCCC[C@@H](C)O3)cc1 | inactive
C[C@@H]1CCCCO[C@@H](CN(C)S(=O)(=O)c2cccs2)[C@@H](C)CN([C@H](C)CO)C(=O)c2cc(NC(=O)Nc3ccc4c(c3)OCO4)ccc2O1 | inactive
C[C@H](CO)N1C[C@H](C)[C@H](CN(C)S(=O)(=O)c2ccc(Cl)cc2)Oc2ccc(NC(=O)Nc3ccc(C(F)(F)F)cc3)cc2CC1=O | active
C[C@H]1CN([C@@H](C)CO)C(=O)Cc2cc(NS(C)(=O)=O)ccc2O[C@H]1CN(C)S(C)(=O)=O | inactive
COCC(=O)Nc1ccc2c(c1)OC[C@H](C)N(Cc1cccc(F)c1)C[C@H](C)[C@@H](OC)CN(C)C2=O | inactive
COc1ccc(NC(=O)N(C)C[C@H]2Oc3ccc(NC(=O)CCCCCC(=O)Nc4ccccc4N)cc3C(=O)N([C@@H](C)CO)C[C@@H]2C)cc1 | inactive
COC1C(C(=O)O)OC(C)C(O)C1O.COC1OC(C(=O)O)C(O)C(O)C1O (configuration not stated) [ALGINIC ACID [Mol Wt ~200,000; monomers shown] ] | inactive
C[C@H]1CN([C@@H](C)CO)C(=O)Cc2cc(NC(=O)Cc3ccccc3)ccc2O[C@@H]1CN(C)Cc1ccc(C(F)(F)F)cc1 | active
Cl.N=c1ccn2c(n1)OC1C(O)C(CO)OC12 (configuration not stated) | inactive
C[C@@H]1CCCCO[C@@H](CN(C)C(=O)Cc2ccccc2)[C@@H](C)CN([C@H](C)CO)C(=O)c2cc(NC(=O)Nc3ccc(C(F)(F)F)cc3)ccc2O1 | inactive
